{
  "source": "PubChem BioAssay (NCATS)",
  "key": {"[1]": {"target": "Alpha-galactosidase (Coffea arabica) (UniProt Q42656)", "sequence (Q42656 whole entry, looked up)": "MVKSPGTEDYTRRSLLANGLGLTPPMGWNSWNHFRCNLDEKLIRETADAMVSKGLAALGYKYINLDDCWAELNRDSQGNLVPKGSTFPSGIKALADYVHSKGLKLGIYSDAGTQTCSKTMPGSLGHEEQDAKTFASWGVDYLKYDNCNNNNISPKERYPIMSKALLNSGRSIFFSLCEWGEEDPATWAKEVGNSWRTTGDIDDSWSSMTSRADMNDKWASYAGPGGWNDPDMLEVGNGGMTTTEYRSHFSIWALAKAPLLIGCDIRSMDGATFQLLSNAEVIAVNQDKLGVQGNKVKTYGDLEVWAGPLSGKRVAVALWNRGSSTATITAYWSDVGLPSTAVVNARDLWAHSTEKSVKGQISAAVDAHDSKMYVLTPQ", "test": "Counterscreen for Glucocerebrosidase Inhibitors: qHTS Assay for Coffee Bean alpha-Galactosidase at pH 5.9 (AID 998)", "how_it_was_run": "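Green coffee bean enzyme (2 nM final) was incubated with compounds (0.7 nM–77 uM) and 4-methylumbelliferyl alpha-D-galactopyranoside (80 uM) in citrate buffer pH 5.9, 20 min at room temperature. High-pH stop; fluorescence 365/440 nm; AC50 from Hill fits.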"}, "[2]": {"target": "Calcium and integrin-binding protein 1 (Homo sapiens) (UniProt Q99828)", "sequence (Q99828 whole entry, looked up)": "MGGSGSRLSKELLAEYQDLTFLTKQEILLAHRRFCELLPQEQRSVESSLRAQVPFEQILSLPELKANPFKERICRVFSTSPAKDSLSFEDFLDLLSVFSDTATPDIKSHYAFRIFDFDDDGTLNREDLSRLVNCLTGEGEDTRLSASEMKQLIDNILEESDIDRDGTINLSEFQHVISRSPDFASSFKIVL", "test": "Confirmatory qHTS for Identification of Calcium Integrin Binding Protein 1 (CIB1) Competitor (AID 1508617); also: potency is read from the fitted curve at half-maximal effect; nearly all actives have a fitted effect of over 65% in size", "settings": "CIB1 binding competition assay, biochemical qHTS", "how_it_was_run": "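Confirmatory qHTS measures displacement of a FITC-alphaIIb peptide (100 nM) from CIB1-GST (1 uM) by fluorescence polarization. Calcium-containing HEPES buffer, pH 7.4; two 15 min room-temperature incubations.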"}, "[3]": {"test": "Confirmatory screen GU Rhodamine qHTS for Zika virus inhibitors qHTS (AID 1347157); also: potency is read from the fitted curve at half-maximal effect; nearly all actives have a fitted effect of over 70% in size", "how_it_was_run": "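Unlinked NS2B/NS3, 25 nM; Rhod110 peptide, 1.5 microM; compounds, up to 114 microM. Reaction run 15 min at RT in 10 mM Tris-HCl pH 8.0, 0.01% Tween 20; kinetic fluorescence change fitted with a 4-parameter Hill model.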"}, "[4]": {"test": "Confirmatory screen NINDS Rhodamine qHTS for Zika virus inhibitors (AID 1347161); also: potency is read from the fitted curve at half-maximal effect; nearly all actives have a fitted effect of over 60% in size", "how_it_was_run": "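Aprotinin served as in-plate control. Conditions: 25 nM linked NS2B-NS3, pH 8.0 Tris buffer, titrated compounds, 15 min preincubation and 15 min reaction with 1.5 microM Rhod110 substrate at room temperature.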"}, "[5]": {"test": "Confirmation and Secondary Assay for Modulators of Hemoglobin Beta Chain Splicing at IVS2 654 locus (AID 910);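 also: per-well total GFP intensity by laser scanning cytometry after 2-day treatment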", "how_it_was_run": "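HeLa cells stably carrying EGFP interrupted by mutant beta-globin IVS2-654 intron (CMV-driven) were treated with compound for 2 days at 37C; corrected splicing was scored as total peak GFP intensity per well (488 nm excitation, 500-520 nm emission).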"}, "[6]": {"test": "Confirmation and Secondary Assay for Modulators of Hemoglobin Beta Chain Splicing at IVS2 705 locus (AID 930); also: series mostly up to about 46 µM", "how_it_was_run": "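HeLa cells stably carrying EGFP interrupted by mutant beta-globin IVS2-705 intron (CMV-driven) were seeded at 500 cells/well, treated next day with compound for 2 days at 37C; corrected splicing restores EGFP, read as total peak GFP intensity per well.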"}, "[7]": {"target": "N-terminal Xaa-Pro-Lys N-methyltransferase 1 (Homo sapiens) (UniProt Q9BV86)", "sequence (Q9BV86 whole entry, looked up)": "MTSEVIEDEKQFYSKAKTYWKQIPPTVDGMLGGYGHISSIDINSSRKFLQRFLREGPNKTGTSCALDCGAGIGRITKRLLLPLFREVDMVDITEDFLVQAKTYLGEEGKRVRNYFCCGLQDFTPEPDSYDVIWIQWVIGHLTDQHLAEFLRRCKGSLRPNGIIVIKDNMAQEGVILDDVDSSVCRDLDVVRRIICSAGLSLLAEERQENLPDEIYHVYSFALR", "test": "Confirmatory qHTS for Inhibitors of N-terminal methyltransferase 1 (NTMT1): MTaseGlo Assay (AID 1645874); also: potency is read from the fitted curve at half-maximal effect; nearly all actives have a fitted effect of over 65% in size", "settings": "NTMT1 enzyme, MTase-Glo SAH luminescence", "how_it_was_run": "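Preincubation of NTMT1 (125 nM) plus SAM (100 uM) with test compounds lasted 15 min; methylation of 1 uM SPKRIA then proceeded 30 min in the dark at room temperature. Luciferase signal reported SAH produced.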"}, "[8]": {"test": "Counterscreen qHTS for small molecule stabilizers of the endoplasmic reticulum resident proteome: GLuc-NoTag assay (AID 1508627);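 also: SH-SY5Y cells given compound then 100 nM thapsigargin to empty ER calcium; series mostly up to about 76 µM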", "how_it_was_run": "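SH-SY5Y cells stably expressing constitutively secreted GLuc (no SERCaMP tag) were pre-incubated 5 h, treated with compound for 19 h, then 100 nM thapsigargin for 4 h at 37C; medium GLuc read by coelenterazine luminescence.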"}, "[9]": {"test": "Cell Viability qHTS for small molecule stabilizers of the endoplasmic reticulum resident proteome (AID 1508629);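 also: compound exposure about 46 h in total before the viability read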", "settings": "cell viability counter-screen, 100 nM thapsigargin for final 4 h"}, "[10]": {"test": "VSVG counterscreen qHTS to identify inhibitors of SARS-CoV-2 cell entry (AID 1645847; calls by dose curve; also: potency is read from the fitted curve at half-maximal effect; nearly all actives have a fitted effect of over 65% in size)", "how_it_was_run": "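HEK293-ACE2 cells (Expi293F, human ACE2) pretreated 1 h with compound, then infected with MLV-based VSV-G pseudotyped particles for 48 h at 37 C; luciferase luminescence normalized to VSV-G PP and bald PP wells.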"}, "[11]": {"target": "Luciferin 4-monooxygenase (Photinus pyralis) (UniProt P08659)", "sequence (P08659 whole entry, looked up)": "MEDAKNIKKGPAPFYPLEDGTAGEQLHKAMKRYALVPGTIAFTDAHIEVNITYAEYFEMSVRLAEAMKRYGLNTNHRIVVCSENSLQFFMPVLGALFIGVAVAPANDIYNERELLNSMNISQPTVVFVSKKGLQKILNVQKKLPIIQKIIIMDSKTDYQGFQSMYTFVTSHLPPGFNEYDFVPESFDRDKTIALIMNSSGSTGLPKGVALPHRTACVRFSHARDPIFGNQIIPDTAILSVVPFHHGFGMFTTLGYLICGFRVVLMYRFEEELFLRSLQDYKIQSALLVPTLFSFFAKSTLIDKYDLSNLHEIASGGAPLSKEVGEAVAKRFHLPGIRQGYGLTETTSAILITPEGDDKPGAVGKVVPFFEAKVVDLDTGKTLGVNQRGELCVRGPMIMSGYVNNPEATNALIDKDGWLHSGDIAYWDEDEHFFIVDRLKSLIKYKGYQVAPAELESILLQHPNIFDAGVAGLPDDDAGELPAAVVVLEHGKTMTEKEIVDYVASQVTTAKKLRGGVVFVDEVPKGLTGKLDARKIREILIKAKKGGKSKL", "test": "Biochemical firefly luciferase enzyme assay for NPC (AID 624030); also: series mostly up to about 59 µM; nearly all actives have a fitted effect of over 70% in size", "how_it_was_run": "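Counter-screen for direct inhibition of the luciferase enzyme by approved-drug library compounds, run at 10 nM enzyme in 50 mM Tris acetate (final). Luminescence was read within 5 min of enzyme-buffer addition and normalized to PTC124 versus DMSO (0%).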"}, "[12]": {"target": "Nuclear receptor subfamily 1 group I member 3 (Homo sapiens) (UniProt Q14994)", "sequence (Q14994 whole entry, looked up)": "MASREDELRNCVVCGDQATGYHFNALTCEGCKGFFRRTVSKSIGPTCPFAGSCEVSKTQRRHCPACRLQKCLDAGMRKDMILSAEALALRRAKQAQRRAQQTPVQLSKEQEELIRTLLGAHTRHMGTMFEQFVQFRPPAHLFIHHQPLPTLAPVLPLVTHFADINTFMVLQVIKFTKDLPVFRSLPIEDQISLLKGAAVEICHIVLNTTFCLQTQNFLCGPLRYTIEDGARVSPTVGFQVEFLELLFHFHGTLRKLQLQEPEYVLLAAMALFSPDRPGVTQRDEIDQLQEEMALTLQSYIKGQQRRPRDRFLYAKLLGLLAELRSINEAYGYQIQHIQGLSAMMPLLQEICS", "test": "Primary qHTS for antagonist of constitutive androstane receptor (CAR) against the NCATS DSHEA and TCM libraries (AID 1794836); also: potency is read from the fitted curve at half-maximal effect", "how_it_was_run": "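HepG2 cells stably carrying hCAR and a CYP2B6 luciferase reporter (2,500 cells/well) attached for 5 h, then received compounds with 48 uM CITCO for 24 h at 37C. ONE-Glo luminescence read antagonism; CellTiter-Fluor (405/540 nm) gave viability.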"}, "[13]": {"test": "Viability counterscreen for agonist of constitutive androstane receptor (CAR) against the NCATS DSHEA and TCM libraries (AID 1794838)", "how_it_was_run": "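HepG2-CYP2B6-hCAR cells (2,500/well) treated 24 h at 37C with compounds plus 0.75 uM PK11195; viability read by CellTiter-Fluor fluorescence, Ex/Em 405/540 nm.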"}, "[14]": {"target": "Nuclear receptor subfamily 1 group I member 3 (Homo sapiens) (UniProt Q14994)", "test": "Primary qHTS for agonist of constitutive androstane receptor (CAR) against the NCATS DSHEA and TCM libraries (AID 1794839)", "how_it_was_run": "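HepG2-CYP2B6-hCAR cells, 2,500/well, attached 5 h, then dosed with 0.75 µM PK11195 (final) for 24 h at 37 °C. Luciferase luminescence read (ONE-Glo); CellTiter-Fluor viability (Ex/Em 405/540 nm) in same wells; CITCO positive control.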"}, "[15]": {"test": "HepG2 viability counterscreen (readout 2: ATP content) against the NCATS DSHEA and TCM libraries (AID 1794840)", "how_it_was_run": "(§1)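 HepG2 cells, 1,000/well, attached ~4 h, then exposed ~24 h at 37C to substances. Protease activity read by fluorescence of 25 uM GF-AFC (Ex/Em 380/510 nm) after 30 min; ATP then by CellTiter-Glo luminescence.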"}, "[16]": {"test": "HepG2 viability counterscreen (readout 1: protease activity) against the NCATS DSHEA and TCM libraries (AID 1794841)", "how_it_was_run": "as §1"}, "[17]": {"target": "Cytochrome P450 3A4 (Homo sapiens) (UniProt P08684)", "sequence (P08684 whole entry, looked up)": "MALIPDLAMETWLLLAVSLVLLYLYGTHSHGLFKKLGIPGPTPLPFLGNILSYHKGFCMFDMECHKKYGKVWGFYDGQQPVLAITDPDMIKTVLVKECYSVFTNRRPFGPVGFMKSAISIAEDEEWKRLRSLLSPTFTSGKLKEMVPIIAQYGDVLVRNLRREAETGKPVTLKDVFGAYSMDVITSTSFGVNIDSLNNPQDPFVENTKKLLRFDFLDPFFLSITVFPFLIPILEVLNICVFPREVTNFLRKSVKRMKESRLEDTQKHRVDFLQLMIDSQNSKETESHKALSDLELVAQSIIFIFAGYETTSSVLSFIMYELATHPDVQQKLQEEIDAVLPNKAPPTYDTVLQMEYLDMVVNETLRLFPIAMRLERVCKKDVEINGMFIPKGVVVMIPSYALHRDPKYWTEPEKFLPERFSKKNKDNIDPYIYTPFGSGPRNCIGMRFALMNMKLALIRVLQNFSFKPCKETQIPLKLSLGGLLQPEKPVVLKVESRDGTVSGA", "test": "qHTS for inhibitors of CYP3A4 against the NCATS DSHEA and TCM libraries (AID 1919971)", "how_it_was_run": "(§2)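 Light output from converted D-luciferin reports remaining CYP activity. Compounds preincubate with enzyme and substrate for 15 min; NADPH regeneration (1x final) runs the reaction for 30-45 min.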"}, "[18]": {"target": "Cytochrome P450 2D6 (Homo sapiens) (UniProt P10635)", "sequence (P10635 whole entry, looked up)": "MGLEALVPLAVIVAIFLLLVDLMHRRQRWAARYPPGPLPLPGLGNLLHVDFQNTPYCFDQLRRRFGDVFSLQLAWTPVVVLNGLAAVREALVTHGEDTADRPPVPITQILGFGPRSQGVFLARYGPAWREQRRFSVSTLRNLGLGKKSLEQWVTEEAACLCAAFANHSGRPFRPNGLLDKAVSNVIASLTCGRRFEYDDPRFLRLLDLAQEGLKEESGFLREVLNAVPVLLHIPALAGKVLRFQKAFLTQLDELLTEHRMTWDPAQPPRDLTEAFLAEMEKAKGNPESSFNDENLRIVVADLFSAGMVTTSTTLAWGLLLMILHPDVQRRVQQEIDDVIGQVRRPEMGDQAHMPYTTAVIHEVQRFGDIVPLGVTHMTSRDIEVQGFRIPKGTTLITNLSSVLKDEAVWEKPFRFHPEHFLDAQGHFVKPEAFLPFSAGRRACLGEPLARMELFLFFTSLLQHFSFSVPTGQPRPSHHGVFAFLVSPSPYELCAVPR", "test": "qHTS for inhibitors of CYP2D6 against the NCATS DSHEA and TCM libraries (AID 1919972)", "how_it_was_run": "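Steps: enzyme plus luciferin substrate dispensed; test substances pinned; 15 min RT; 1x NADPH regenerating solution added, 30–45 min RT protected from light; detection reagent, 30 min RT; luminescence measured. Minus-enzyme wells as background.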"}, "[19]": {"target": "Cytochrome P450 2C9 (Homo sapiens) (UniProt P11712)", "sequence (P11712 whole entry, looked up)": "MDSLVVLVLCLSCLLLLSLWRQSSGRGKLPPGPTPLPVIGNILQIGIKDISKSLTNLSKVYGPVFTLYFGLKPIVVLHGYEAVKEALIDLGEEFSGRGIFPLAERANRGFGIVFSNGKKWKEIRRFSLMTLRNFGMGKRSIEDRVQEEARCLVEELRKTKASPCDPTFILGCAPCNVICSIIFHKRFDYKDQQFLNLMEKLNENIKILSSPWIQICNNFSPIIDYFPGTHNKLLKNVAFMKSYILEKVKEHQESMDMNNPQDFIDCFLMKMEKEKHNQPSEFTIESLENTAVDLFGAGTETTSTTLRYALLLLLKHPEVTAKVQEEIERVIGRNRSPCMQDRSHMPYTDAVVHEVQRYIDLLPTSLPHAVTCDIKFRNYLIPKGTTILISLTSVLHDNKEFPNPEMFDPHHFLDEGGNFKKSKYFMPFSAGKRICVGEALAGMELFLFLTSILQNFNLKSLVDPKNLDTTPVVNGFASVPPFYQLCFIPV", "test": "qHTS for inhibitors of CYP2C9 against the NCATS DSHEA and TCM libraries (AID 1919973)", "how_it_was_run": "as §2"}, "[20]": {"target": "Cytochrome P450 2C19 (Homo sapiens) (UniProt P33261)", "sequence (P33261 whole entry, looked up)": "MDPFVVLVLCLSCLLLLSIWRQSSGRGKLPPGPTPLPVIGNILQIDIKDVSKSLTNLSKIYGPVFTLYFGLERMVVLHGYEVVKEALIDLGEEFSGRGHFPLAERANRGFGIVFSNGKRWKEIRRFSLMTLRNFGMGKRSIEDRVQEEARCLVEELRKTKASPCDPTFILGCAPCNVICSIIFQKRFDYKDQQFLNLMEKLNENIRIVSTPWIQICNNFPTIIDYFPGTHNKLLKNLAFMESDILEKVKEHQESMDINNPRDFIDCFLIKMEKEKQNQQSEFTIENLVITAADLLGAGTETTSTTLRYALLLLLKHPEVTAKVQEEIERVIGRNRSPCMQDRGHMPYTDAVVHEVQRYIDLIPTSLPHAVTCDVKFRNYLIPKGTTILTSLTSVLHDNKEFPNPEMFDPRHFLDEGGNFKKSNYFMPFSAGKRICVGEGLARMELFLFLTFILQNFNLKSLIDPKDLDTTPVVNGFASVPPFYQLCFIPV", "test": "qHTS for inhibitors of CYP2C19 against the NCATS DSHEA and TCM libraries (AID 1919974)", "settings": "CYP2C19 enzyme inhibition, luminescence qHTS", "how_it_was_run": "as §2"}},
  "note": "Records with an inconclusive call do not appear. Where a call stands in place of a potency, no number is given. The source made the active and inactive calls. Unless noted, calls follow the shape of the dose curve; as a rule, active = well fitted curve in the direction sought with a large enough effect; inconclusive = small, poorly fitted or top-dose-only effect, or another doubt; inactive = no such curve, though single readings can be large; an effect the other way counts as inactive or inconclusive.",
  "data": [
    {"smiles": "C=CCN1CCC2(C)c3cc(O)ccc3C[C@H]1[C@H]2C", "values": [
      {"measurement": "outcome", "setting": "[1]", "value": "inactive"}
    ]},
    {"smiles": "C=C1[C@@H](C)[C@H]2[C@H](Cc3ccccc3)NC(=O)[C@]23OC(=O)/C=C/C(=O)CCC[C@@H](C)C/C=C/[C@H]3[C@@H]1O", "values": [
      {"measurement": "Potency", "setting": "[2]", "value": "10 µM (active)"}
    ]},
    {"smiles": "CNc1ccc2oc(C[C@H]3O[C@@]4(CC[C@H]3C)O[C@H](C(C)C(=O)c3ccc[nH]3)[C@H](C)C[C@H]4C)nc2c1C(=O)O", "note": "(stereo not given in full)", "values": [
      {"measurement": "Potency", "setting": "[3]", "value": "13.9 µM (active)"},
      {"measurement": "Potency", "setting": "[4]", "value": "31.2 µM (active)"}
    ]},
    {"smiles": "CC1CCCC(=O)CCC/C=C/c2cc(O)cc(O)c2C(=O)O1", "note": "(stereo not given)", "values": [
      {"measurement": "Potency", "setting": "[5]", "value": "inactive"},
      {"measurement": "outcome", "setting": "[6]", "value": "inactive"},
      {"measurement": "Potency", "setting": "[7]", "value": "15.8 µM (active)"}
    ]},
    {"smiles": "C[C@H]1CCC/C=C/C2C[C@H](O)C[C@H]2[C@H](O)/C=C/C(=O)O1", "note": "(stereo not given in full)", "values": [
      {"measurement": "Potency", "setting": "[8]", "value": "inactive"},
      {"measurement": "max response", "setting": "[9]", "value": "21.4% (inactive)"},
      {"measurement": "Potency", "setting": "[10]", "value": "0.857 µM (active)"}
    ]},
    {"smiles": "O=C(CC1NCCC[C@H]1O)Cn1cnc2cc(Br)c(Cl)cc2c1=O", "note": "(stereo not given in full)", "values": [
      {"measurement": "Potency", "setting": "[11]", "value": "inactive"}
    ]},
    {"smiles": "C=C(CO)C(=O)O[C@H]1CC(=C)[C@@H]2C[C@H](O)C(=C)[C@@H]2[C@H]2OC(=O)C(=C)[C@@H]21", "values": [
      {"measurement": "Potency", "setting": "[12]", "value": "22.4 µM (active)"},
      {"measurement": "outcome", "setting": "[13]", "value": "inactive"},
      {"measurement": "outcome", "setting": "[14]", "value": "inactive"},
      {"measurement": "outcome", "setting": "[15]", "value": "inactive"},
      {"measurement": "outcome", "setting": "[16]", "value": "inactive"},
      {"measurement": "outcome", "setting": "[17]", "value": "inactive"},
      {"measurement": "outcome", "setting": "[18]", "value": "inactive"},
      {"measurement": "outcome", "setting": "[19]", "value": "inactive"},
      {"measurement": "Potency", "setting": "[20]", "value": "2.24 µM (active)"}
    ]}
  ]
}
